# Screens as filed in PubChem BioAssay.
# MITF TRPM1 inh = reduces MITF-dependent TRPM1 promoter luciferase signal | AID 488899 | inhibition, % at 12.5 µM | SK-MEL-5 TRPM1 promoter luciferase, 24 h | hit rate 0.83% among 330,000;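 active means mean inhibition across replicates of 60% or more, whatever share of single replicates reaches that level; inconclusive means some that reach 60%, reason not given; inactive means mean inhibition across replicates below 60%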
# Shn3 inh set2 = Schnurri-3 reporter inhibition in Clone20 osteoblasts. hit rate 0.52% among 360,000. inhibition, % at 12.5 µM. AID 588674. Clone20 osteoblast Shn3 3'UTR firefly luciferase, 24 h;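 active means mean inhibition of at least 75% with every replicate also reaching 75%; inconclusive means mean inhibition at least 75% but some replicate below; inactive means mean inhibition below 75%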;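 further: 0% = median of neutral control wells and 100% = pilot-screen positive control compound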
# EWS-Fli block = EWS/Fli transcriptional activity inhibition | A673 NR0B1-luciferase reporter, viability-normalised | AID 651661 | hit rate 0.67% among 350,000 | inhibition, % at 12.6 µM;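 active means mean inhibition of at least 50% after viability correction, with every replicate also passing that limit; inconclusive means mean reaches 50% but only one of two replicates passes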;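 further: firefly luciferase signal divided by Alamar Blue viability fluorescence both relative to DMSO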
# LGR2 inh = inhibitors of bursicon-induced Drosophila LGR2 receptor cAMP signaling. HEK293 LGR2, CRE-luciferase, bursicon-stimulated, 4 h. AID 720647. hit rate 0.35% among 380,000. inhibition, % at 9.99 µM;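 active means drop in luminescence signal, shown as inhibition above about 50% in the replicate tests, limit read from the data, passing the limit was not always enough; inconclusive means probably only some replicates passing the limit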;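 further: agonist challenge used bursicon conditioned medium at about half maximal strength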
# EBV LMP1 NFkB = reduces LMP1-driven NF-kappaB luciferase signal. LMP1-induced NF-kappaB luciferase reporter cells, luminescence. hit rate 0.69% among 350,000. inhibition, % at 12.5 µM. AID 504558; in the data active means inhibition above about 41%; inconclusive means no clear call, values can overlap the other calls;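 further: 0% = neutral control wells and 100% = reference inhibitor control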
# PAX8 reporter = inhibitors of PAX8 transcriptional activity in RMG-I cells. RMG-I TPO-luciferase reporter, SteadyGlo, 24 h. inhibition, % at 12.6 µM. hit rate 1.2% among 360,000. AID 652154;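 active means mean replicate inhibition at least 60% with every replicate also reaching 60%; inconclusive means only one of the two criteria is met; inactive means mean below 60% and not all replicates reaching 60%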;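 further: luciferase light reporting Pax8 driven TPO promoter activity; plate controls were median of neutral control wells for no effect and mitoxantrone controls for full effect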
# Starred values were filed as active, the others as inactive; u = inconclusive; x = no result shown. Compounds with a hit are over-represented: about 2.2% of the library has one in this group of screens.
SMILES,MITF TRPM1 inh,Shn3 inh set2,EWS-Fli block,LGR2 inh,EBV LMP1 NFkB,PAX8 reporter
C[C@H]1CN([C@@H](C)CO)C(=O)Cc2cc(NC(=O)C3CC3)ccc2O[C@@H]1CN(C)Cc1ccc(-c2ccccc2)cc1,x,x,-7,16,x,103*
CC(=O)NC[C@@H]1[C@@H](c2ccc(C3=CCCCC3)cc2)[C@@H](CO)N1C(=O)C1CCC1,x,x,x,1,x,x
COCCNC(=O)C[C@@H]1C[C@H]2c3cc(N(C)C)ccc3O[C@H]2[C@@H](CO)O1,x,x,-3,4,x,2
O=C(Nc1ccccc1SC(=O)c1ccccc1)c1ccccc1,x,-73,-29,-91,-34,-68
N#Cc1ccccc1NC1=CC(=O)CCC1,10,-10,x,-2,-7,x
C=C1C(=O)[C@]23C[C@H]1CC[C@H]2[C@]1(C)[C@@H](OC(C)=O)CC[C@@](C)(C(=O)O)[C@H]1C[C@@H]3O,x,63,38,32,x,101*
O=C(CC1CC1)N1CC(=O)N2[C@@H](CO)[C@H](c3ccc(C#Cc4ccccc4)cc3)[C@@H]2C1,x,x,5,14,x,x
CO[C@H]1CN(C)C(=O)c2cc(NC(=O)c3ccc(F)cc3)ccc2OC[C@H](C)NC[C@H]1C,x,x,-3,14,x,-6
Cc1oc2c(c1C(=O)c1ccc(Cl)cc1)C(=O)C(=O)c1ccccc1-2,1,93*,x,x,90*,x
C[C@H](CO)N1C[C@H](C)[C@@H](CN(C)S(C)(=O)=O)Oc2cc(C3=CCCC3)ccc2S1(=O)=O,x,x,17,1,x,x
O=c1[nH]nnc2c1ncn2C1OC(CO)C(O)C1O (stereo unspecified),x,54,6,4,x,97*
O=C(CCN1C(=O)/C(=C/c2ccccc2Cl)SC1=S)Nc1cccnc1,-7,-3,5,-1,-6,-21
Cc1ccc(-c2nnn(CC(=O)N(Cc3cccs3)C(C(=O)NC3CCCC3)c3ccncc3)n2)cc1 (stereo unspecified),73*,7,x,26,-4,x
C[C@H](CO)N1C[C@H](C)[C@@H](CN(C)S(=O)(=O)c2ccccc2)Oc2ccc(NC(=O)Cc3cn(C)c4ccccc34)cc2C1=O,x,x,7,x,x,17
O=C(N/N=C/c1ccc(O)cc1)c1cccc(C(F)(F)F)c1,-5,-6,x,-7,-5,-17
N#C/C(=C\C=C\c1ccccc1[N+](=O)[O-])C(=O)NC1CCCCC1,72*,3,x,x,-77,x
C[C@H](CO)N1C[C@H](C)[C@H](CN(C)Cc2ccc(C(F)(F)F)cc2)Oc2ccc(NS(=O)(=O)c3ccc(F)cc3)cc2CC1=O,x,x,0,27,x,85*
C[C@H](CO)N1C[C@H](C)[C@H](CN(C)Cc2ccc(C(=O)Nc3ccccc3N)cc2)Oc2c(NS(=O)(=O)c3ccc(F)cc3)cccc2C1=O,x,x,-7,15,x,24
COc1ccccc1OC(C)C(=O)Nc1nc(-c2ccc(S(=O)(=O)N3CCOCC3)cc2)cs1 (stereo unspecified),11,34,x,x,8,x
CCNC(=O)C[C@@H]1CC[C@H]2[C@@H](COc3ccc(NC(=O)c4cc(C)on4)cc3C(=O)N2C)O1,x,x,-1,3,x,-4
CCOC(=O)[C@]12CCCC=C1N(Cc1cccc3ccccc13)C(=O)[C@H](CC(=O)N1CCOCC1)C2,x,x,-5,-22,x,-6
C#CCOCCOCCOCCNc1nc(N2CCN(C(=O)CCCCCCCCCCNC(=O)[C@H](CCCCN)n3cc(CCO)nn3)CC2)nc(N2CCN(C(=O)CCCCCCCCCCNC(=O)[C@H](CCCN=C(N)N)n3cc(C[C@@H](C)CC)nn3)CC2)n1,77*,52,x,x,-3,x
CC(=O)N1[C@H](CO)[C@@H](c2ccccc2)C12CN(C(=O)c1ccccn1)C2,x,x,-13,2,x,-21
CCNc1nc(CN2CCOCC2)nc2sc3c(c12)CCC3,-2,-7,x,-10,65*,x
COc1cccc(S(=O)(=O)N(C)C[C@@H]2Oc3cc(C4=CCCCC4)ccc3S(=O)(=O)N([C@H](C)CO)C[C@@H]2C)c1,x,x,-7,x,x,u
SMILES,MITF TRPM1 inh,Shn3 inh set2,EWS-Fli block,LGR2 inh,EBV LMP1 NFkB,PAX8 reporter
C#CCN(CC=C(C)C)[C@H](CO)c1ccccc1,x,x,-5,x,x,-6
O=C(c1ccccc1)c1c2c(cc3sc4ccccc4[n+]13)-c1cccc3cccc-2c13,86*,78,x,48,-15,66*
CCC(=O)Nc1ccc2c(c1)OC[C@@H](C)N(Cc1nccs1)C[C@H](C)[C@H](OC)CN(C)C2=O,x,x,-1,4,x,2
N#C/C(=C\c1cccn1-c1ccccc1)C(=O)NC1CCCCC1,14,3,62*,x,-2,21
CCCN1[C@@H]2c3ccc(-c4ccc(F)cc4)c(=O)n3C[C@H]1[C@H](CO)[C@H]2C(=O)NCC,x,x,1,-13,x,x
C[C@@H]1CN([C@H](C)CO)C(=O)c2cccc(NC(=O)c3ccncc3)c2O[C@H]1CN(C)Cc1ccc(Cl)c(Cl)c1,x,x,-4,16,x,61*
c1ccc(-c2cc3n(c2)CCc2ccccc2-3)cc1,0,-24,x,66*,32,x
O=C(CSC(=S)N1CCCCC1)c1ccccc1,-17,-34,64*,67*,5,-41
O=C(CNC(=O)c1cccc(F)c1)N/N=C/c1ccc([N+](=O)[O-])s1,71*,21,x,26,-3,37
Cc1[nH]c(C)c(C(=O)/C=C/c2ccc([N+](=O)[O-])cc2)c1C,0,13,63*,x,-203,2
C=CCc1cc(C)ccc1OCCOCCC(C(=O)OCC)C(=O)OCC,-5,-9,3,4,-16,79*
O=C(CCCN1C(=O)/C(=C\c2ccccc2)SC1=S)Nc1ccc(O)cc1,16,-10,3,-7,9,77*
CCN(c1ccccc1)S(=O)(=O)c1cc(NC(=O)Nc2ccccc2C#N)ccc1Cl,-8,2,14,14,3,11
Cc1noc(C)c1S(=O)(=O)Nc1ccc2c(c1)C(=O)N([C@H](C)CO)C[C@H](C)[C@@H](CN(C)C(=O)Nc1ccc(C(F)(F)F)cc1)OCCCC[C@H](C)O2,x,x,-18,19,x,86*
COc1cc(C(=O)Nc2ccc(C)cc2)c2ccccc2n1,37,11,54*,-4,2,33
COc1ccc(S(=O)(=O)N2CCN(CC(=O)Nc3cc(OC)cc(OC)c3)CC2)cc1,7,-5,x,9,79*,x
CCN(CC)C1CCCCC1NS(=O)(=O)c1ccc(Cl)cc1 (stereo unspecified),-12,73,0,5,52*,9
COC(=O)C1=CN(c2ccc(OC)cc2OC)C(N)=C(C#N)C1c1cccc([N+](=O)[O-])c1 (stereo unspecified),x,x,57*,-12,x,28
